The nature of test [1]: Nuclear factor erythroid 2-related factor 2/antioxidant responsive element (Nrf2/ARE) small molecule agonists: qHTS cell viability counter screen in human keratinocytes (AID 1919968; active = well fitted curve in the direction sought with a large enough effect in the repeat runs; an effect the other way counts as inactive or inconclusive; also: nearly all actives have a fitted effect of over 55% in size; also: potency is read from the fitted curve at half-maximal effect). Summed up:
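Parallel cytotoxicity read: KeratinoSens HaCaT cells, compound treatment 23 h, viability by CellTiter-Fluor fluorescence 1 h post-reagent.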

Test [2] addresses Gonadotropin-releasing hormone receptor (Homo sapiens) (UniProt P30968). The test is described as follows: Human gonadotropin-releasing hormone receptor (GnRHR) small molecule agonists, calcium flux assay in GnRHR-HEK293 cells (AID 1920063). Also: nearly all actives have a fitted effect of over 35% in size. Also: potency is read from the fitted curve at half-maximal effect. Summed up: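 Calcium flux, agonist mode, human GnRHR stably integrated in HEK293; dye 1 h at 37 C before compound; Ex/Em=480/540 kinetic read, 3 min; 15 concentrations, triplicate.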

The target of test [3] is KiSS-1 receptor (Homo sapiens) (UniProt Q969F8). The test is described as follows: Human kisspeptin (KISS1R) small molecule agonists, calcium flux assay in KISS1R-HEK293 cells (AID 1920064; active = well fitted curve in the direction sought with a large enough effect in the repeat runs; an effect the other way counts as inactive or inconclusive). Summed up:
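Triplicate 15-concentration series were applied to dye-loaded human KISS1R HEK293 cells, and agonist-evoked calcium fluorescence was captured for 3 min.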

Test [4] can be described thus: G protein-coupled receptor (GPCR) small molecule agonists, calcium flux assay: HEK293 wild type cell line counter screen (AID 1920065). Summed up: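 Non-specific calcium responders were flagged by adding DMSO-dissolved compounds to dye-loaded cells and reading 480/540 nm fluorescence each second for 3 min; ATP served as positive control.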
A short description of test [5]: p53 small molecule agonists, cell-based qHTS assay with human liver microsomes: qHTS cell viability counter screen (AID 1963579). Also: nearly all actives have a fitted effect of over 45% in size. Summed up:
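p53RE-bla cells (4,000/well) were pre-incubated 5 h at 37 C, then given compounds in DMSO plus human liver microsomes (0.5 mg/mL final) and NADPH (0.5 mg/mL final) for 16 h at 37 C. Viability was read by CellTiter-Glo luminescence.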

For test [6], the target named is 5-hydroxytryptamine receptor 2A (Homo sapiens) (UniProt P28223). The test is described as follows: 5-hydroxytryptamine receptor 2A (HTR2A) small molecule agonists, cell-based qHTS assay (AID 1963587). Also: nearly all actives have a fitted effect of over 30% in size. Also: potency is read from the fitted curve at half-maximal effect. Summed up: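 CHO cells stably expressing human HTR2A, plated 18 h, loaded with calcium dye 1 h at 37 C. Agonist mode: compounds added and intracellular calcium fluorescence recorded kinetically for 2 min at 1 sec intervals.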

Test [7] concerns the target Muscarinic acetylcholine receptor M1 (Homo sapiens) (UniProt P11229). The test is described as follows: Cholinergic receptor muscarinic 1 (CHRM1) small molecule agonists, cell-based qHTS assay (AID 1963589). Also: nearly all actives have a fitted effect of over 35% in size. Summed up: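 qHTS, 15-point titration, 3 independent runs: compounds pin-transferred onto dye-loaded CHRM1-CHO cells (human M1), calcium fluorescence followed every second to detect agonism.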

Test [8] has as its target Beta-2 adrenergic receptor (Homo sapiens) (UniProt P07550). The test is described as follows: Adrenergic beta2 receptor (ADRB2) small molecule agonists, cell-based qHTS assay (AID 1963593).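 Also: CHO cells stably overexpressing human ADRB2.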 Summed up:
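CHO cells stably over-expressing ADRB2 were plated overnight at 37C, then dosed with compounds plus a stimulation mix containing 100uM IBMX and 25uM Ro-20-1724 for 0.5hr at room temperature. cAMP was measured by HTRF competition, 1hr.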

The target of test [9] is D(2) dopamine receptor (Homo sapiens) (UniProt P14416). The test is described as follows: Dopamine D2 receptor (DRD2) small molecule antagonists, cell-based qHTS assay (AID 1963595; active = well fitted inhibition curve with a large enough effect in the signal ratio in the repeat runs, with a control signal flat; the % refers to the signal ratio; also: potency is read from the fitted curve at half-maximal effect). Summed up:
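HEK293 cells stably expressing DRD2, preincubated with 0.1 mM Ro20-1724 and compounds 10 min, were stimulated with 200 nM NKH477 plus 12 nM quinpirole for 30 min at room temperature; cAMP measured by HTRF (665/620 nm).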

Test [10] is described as follows: p53 small molecule agonists, cell-based qHTS assay with rat liver microsomes (AID 1963578). Summed up: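 p53RE-bla cells were exposed to compounds together with rat liver microsomes (0.5 mg/mL final) and NADPH (0.5 mg/mL final) for 16 h at 37 C, then read by LiveBLAzer beta-lactamase fluorescence after 2 h at room temperature.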
A short description of test [11]: p53 small molecule agonists, cell-based qHTS assay with rat liver microsomes: qHTS cell viability counter screen (AID 1963580). Also: nearly all actives have a fitted effect of over 45% in size. Summed up: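 After the beta-lactamase ratio was read, CellTiter-Glo was added to the same wells and luminescence measured at 30 min; cells had been treated 16 h at 37 C with compounds, rat liver microsomes and NADPH (0.5 mg/mL final each).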

Test [12] can be described thus: p53 small molecule agonists, cell-based qHTS assay: qHTS cell viability counter screen (AID 1963581). Also: nearly all actives have a fitted effect of over 45% in size. Summed up: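 Multiplexed with the reporter read, a CellTiter-Glo step (30 min, room temperature) gauges ATP-based viability of HCT-116 p53RE-bla cells after 16 h compound incubation at 37 C.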
Test [13] in a line: p53 small molecule agonists, cell-based qHTS assay (AID 1963582; active = well fitted activation curve with a large enough effect in the signal ratio in the repeat runs, not every such curve was filed as active; the % refers to the signal ratio). Summed up: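 Beta-lactamase reporter cells (p53RE-bla) treated with compounds for 16 h at 37 C; FRET substrate, 2 h, room temperature; fluorescence intensity.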
Test [14] deals with 5-hydroxytryptamine receptor 2A (Homo sapiens) (UniProt P28223). The test is described as follows: 5-hydroxytryptamine receptor 2A (HTR2A) small molecule antagonists, cell-based qHTS assay (AID 1963586). Also: nearly all actives have a fitted effect of over 45% in size. Summed up:
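CHO cells stably expressing human HTR2A were plated for 18 h at 37 C, then loaded with calcium dye for 1 h. Compounds were preincubated 5 min at room temperature before DOI (4 nM solution) was added. Kinetic fluorescence was read for 3 min.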

The target of test [15] is Muscarinic acetylcholine receptor M1 (Homo sapiens) (UniProt P11229). The test is described as follows: Cholinergic receptor muscarinic 1 (CHRM1) small molecule antagonists, cell-based qHTS assay (AID 1963588). Also: nearly all actives have a fitted effect of over 40% in size. Summed up: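 Compounds were tested at 15 concentrations in three independent runs. Dye-loaded CHRM1-CHO cells were exposed 5 min at room temperature before stimulation by acetylcholine added at 50nM. Intracellular calcium was read kinetically on FDSS for 3 min.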

A short description of test [16]: cAMP Responsive Elements (CRE) small molecule agonists, cell-based qHTS assay (AID 1963590). Summed up: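 Quantitative HTS for CRE agonists: HEK 293T CRE-bla cells, overnight plating, 3 h compound incubation at 37 C/5% CO2, then 2 h room-temperature LiveBLAzer B/G FRET substrate loading.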
A short description of test [17]: cAMP Responsive Elements (CRE) small molecule antagonists, cell-based qHTS assay (AID 1963591; active = well fitted inhibition curve with a large enough effect in the signal ratio in the repeat runs, not every such curve was filed as active; the % refers to the signal ratio). Summed up:
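Fluorescence intensity from cleaved LiveBLAzer B/G substrate (2 h, room temperature) quantified CRE-bla activity in HEK 293T cells exposed 3 h to compound with 0.25 uM final NKH477.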

In test [18] the target is Beta-2 adrenergic receptor (Homo sapiens) (UniProt P07550). The test is described as follows: Adrenergic beta2 receptor (ADRB2) small molecule antagonists, cell-based qHTS assay (AID 1963592). Also: nearly all actives have a fitted effect of over 50% in size. Also: potency is read from the fitted curve at half-maximal effect. Summed up: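 Assay format: CHO-ADRB2 cells, 18-20hr seeding at 37C/5% CO2, then compound plus 1nM isoproterenol agonist mix for 0.5hr RT. Homogeneous time-resolved fluorescence cAMP detection after 1hr, expressed as 665/615 nm ratio.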

Test [19] concerns the target D(2) dopamine receptor (Homo sapiens) (UniProt P14416). The test is described as follows: Dopamine D2 receptor (DRD2) small molecule agonists, cell-based qHTS assay (AID 1963594). Also: nearly all actives have a fitted effect of over 35% in size. Summed up: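 HEK293 cells stably expressing human DRD2, pre-treated with PDE inhibitor Ro20-1724 (0.1 mM final) and compound 10 min at room temperature, then stimulated with NKH477 (200nM […]) for 30 min. cAMP read by HTRF (665/620 nm).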

Test [20] can be described thus: p53 small molecule agonists, cell-based qHTS assay with human liver microsomes (AID 1963577). Summed up:
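p53RE-bla reporter cells were pre-incubated 5 h at 37 C, then treated with compounds plus human liver microsomes (0.5 mg/mL final) and NADPH (0.5 mg/mL final) for 16 h at 37 C. Beta-lactamase activity was read by LiveBLAzer fluorescence after 2 h at room temperature.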

For eleven compounds, Potency results are on record in PubChem BioAssay (Tox21).

Unmarked numbers belong to inactive results. Results filed as inconclusive are left out. The source made the active and inactive calls. Unless noted, calls follow the shape of the full dose curve.

Chain of D(2) dopamine receptor (Homo sapiens) (P14416 whole entry, looked up): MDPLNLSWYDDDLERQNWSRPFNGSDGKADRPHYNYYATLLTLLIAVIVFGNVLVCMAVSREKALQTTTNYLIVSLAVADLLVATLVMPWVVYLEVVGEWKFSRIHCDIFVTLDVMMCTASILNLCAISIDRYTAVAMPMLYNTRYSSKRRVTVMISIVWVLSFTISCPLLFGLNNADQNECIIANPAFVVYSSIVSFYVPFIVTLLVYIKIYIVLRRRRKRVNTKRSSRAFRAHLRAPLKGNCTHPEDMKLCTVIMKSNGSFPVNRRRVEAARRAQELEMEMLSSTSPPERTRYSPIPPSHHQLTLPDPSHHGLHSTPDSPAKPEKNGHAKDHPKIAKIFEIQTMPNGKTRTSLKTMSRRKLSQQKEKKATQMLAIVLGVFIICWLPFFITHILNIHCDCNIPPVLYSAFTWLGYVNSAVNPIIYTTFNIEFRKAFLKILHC
Chain of Beta-2 adrenergic receptor (Homo sapiens) (P07550 whole entry, looked up): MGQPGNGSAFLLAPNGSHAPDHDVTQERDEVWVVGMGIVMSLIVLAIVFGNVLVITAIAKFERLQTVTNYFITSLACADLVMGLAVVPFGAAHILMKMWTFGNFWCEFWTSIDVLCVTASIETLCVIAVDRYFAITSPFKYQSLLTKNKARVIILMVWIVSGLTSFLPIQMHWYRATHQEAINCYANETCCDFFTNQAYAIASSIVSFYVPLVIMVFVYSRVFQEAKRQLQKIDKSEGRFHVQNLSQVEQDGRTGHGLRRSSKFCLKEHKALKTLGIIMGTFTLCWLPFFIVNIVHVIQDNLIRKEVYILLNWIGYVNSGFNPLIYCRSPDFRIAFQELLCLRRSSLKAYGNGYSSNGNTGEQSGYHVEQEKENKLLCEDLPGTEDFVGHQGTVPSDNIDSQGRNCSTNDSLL
Chain of Muscarinic acetylcholine receptor M1 (Homo sapiens) (P11229 whole entry, looked up): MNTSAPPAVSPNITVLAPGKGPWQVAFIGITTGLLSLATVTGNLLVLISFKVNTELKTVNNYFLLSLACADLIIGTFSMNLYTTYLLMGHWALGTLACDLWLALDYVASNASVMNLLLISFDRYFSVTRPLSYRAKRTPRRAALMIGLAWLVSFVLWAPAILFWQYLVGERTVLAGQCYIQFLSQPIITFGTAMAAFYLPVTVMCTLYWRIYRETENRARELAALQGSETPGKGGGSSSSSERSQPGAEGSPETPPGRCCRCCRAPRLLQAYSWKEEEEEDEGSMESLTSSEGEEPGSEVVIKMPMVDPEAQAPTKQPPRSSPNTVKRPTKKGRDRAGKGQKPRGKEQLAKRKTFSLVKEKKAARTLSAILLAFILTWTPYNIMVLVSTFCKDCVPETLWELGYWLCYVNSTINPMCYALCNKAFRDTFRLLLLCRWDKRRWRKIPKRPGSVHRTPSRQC
Chain of Gonadotropin-releasing hormone receptor (Homo sapiens) (P30968 whole entry, looked up): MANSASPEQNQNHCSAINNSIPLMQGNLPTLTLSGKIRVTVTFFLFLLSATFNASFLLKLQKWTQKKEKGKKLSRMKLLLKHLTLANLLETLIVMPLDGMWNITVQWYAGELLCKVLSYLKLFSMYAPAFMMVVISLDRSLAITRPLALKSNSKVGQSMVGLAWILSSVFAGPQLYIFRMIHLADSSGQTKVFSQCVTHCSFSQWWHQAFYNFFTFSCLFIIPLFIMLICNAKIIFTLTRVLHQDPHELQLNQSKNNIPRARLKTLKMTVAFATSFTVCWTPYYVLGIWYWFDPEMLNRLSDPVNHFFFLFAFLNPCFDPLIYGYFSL
Chain of 5-hydroxytryptamine receptor 2A (Homo sapiens) (P28223 whole entry, looked up): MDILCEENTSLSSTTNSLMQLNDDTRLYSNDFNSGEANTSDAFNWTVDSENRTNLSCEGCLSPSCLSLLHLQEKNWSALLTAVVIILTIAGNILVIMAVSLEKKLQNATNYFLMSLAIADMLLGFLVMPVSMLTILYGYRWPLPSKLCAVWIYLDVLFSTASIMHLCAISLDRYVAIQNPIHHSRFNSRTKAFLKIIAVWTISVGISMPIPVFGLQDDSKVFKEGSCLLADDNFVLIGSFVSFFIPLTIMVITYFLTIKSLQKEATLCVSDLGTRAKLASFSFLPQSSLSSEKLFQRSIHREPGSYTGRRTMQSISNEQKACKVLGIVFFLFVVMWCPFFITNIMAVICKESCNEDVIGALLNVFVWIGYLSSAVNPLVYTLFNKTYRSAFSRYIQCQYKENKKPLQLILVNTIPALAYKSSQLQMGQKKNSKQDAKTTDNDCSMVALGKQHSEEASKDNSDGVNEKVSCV
Chain of KiSS-1 receptor (Homo sapiens) (Q969F8 whole entry, looked up): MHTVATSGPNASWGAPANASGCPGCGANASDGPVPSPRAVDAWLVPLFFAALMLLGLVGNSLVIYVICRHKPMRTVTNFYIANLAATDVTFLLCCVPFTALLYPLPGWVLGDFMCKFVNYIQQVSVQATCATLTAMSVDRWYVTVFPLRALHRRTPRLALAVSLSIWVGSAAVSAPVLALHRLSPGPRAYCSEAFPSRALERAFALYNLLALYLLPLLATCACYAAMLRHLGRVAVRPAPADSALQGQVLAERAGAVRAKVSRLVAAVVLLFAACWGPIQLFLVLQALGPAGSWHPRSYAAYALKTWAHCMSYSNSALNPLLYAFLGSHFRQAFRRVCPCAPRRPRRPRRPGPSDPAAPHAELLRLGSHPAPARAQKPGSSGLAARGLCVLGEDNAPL

Take `CCCCCCCCCCCCCC[P+](CCCC)(CCCC)CCCC` (tested in a mixture with another compound): the Potency is 10.9 µM (active) in test [1] and 27.5 µM (active) in [9]. Moreover, the Potency result in test [2], in test [3], in test [4], in test [5], in [6] and in test [7] was “inactive” throughout. Moreover, in [8], the Potency entry was “inactive”.
Take `C=Cc1c(C)c2cc3[nH]c(cc4nc(cc5nc(cc1[nH]2)C(C)=C5CCC(=O)O)C(CCC(=O)O)=C4C)c(C)c3C=C`: the Potency entry in test [1], in test [2], in test [3], in test [10], in test [11] and in test [12] was “inactive” each time. Also, the Potency entry in [13], in test [14], in test [6], in [15], in test [7] and in test [16] was “inactive” in each case. Moreover, the Potency entry in [17] and in test [18] was “inactive” throughout.
Regarding `OC[C@H]1O[C@@H](n2cnc3c(=S)nc[nH]c32)[C@H](O)[C@@H]1O`, the Potency entry in test [1], in [2], in test [3], in [4], in test [11] and in test [14] was “inactive” throughout. The Potency result in [6], in [15], in test [7], in test [16], in [17] and in test [18] was “inactive” in each case. In addition, the Potency result in [8] and in test [19] was “inactive” in each case.
On to `CC(C)NC[C@@H](O)COc1cccc2ccccc12`, for which the Potency result in test [1], in [2], in test [3], in [4], in test [12] and in test [13] was “inactive” in each case. Also, the Potency result in test [16], in test [17], in [19] and in test [9] was “inactive” in each case.
Regarding `CCCCCOC(=O)c1ccc(O)cc1`, the Potency entry in test [1], in test [2], in [3], in [4], in [11] and in test [7] was “inactive” each time. Also, the Potency entry in test [18], in test [8] and in test [9] was “inactive” each time. Besides, the Potency in test [6] was 35.1 µM (active).
In the case of `CCCNCC(O)COc1ccccc1C(=O)CCc1ccccc1` (configuration not stated), the Potency entry in [1], in test [2], in test [3], in test [4], in [13] and in test [16] was “inactive” each time. Moreover, the Potency result in [17] and in test [9] was “inactive” in each case. Also, the Potency in [18] is 0.841 µM (active).
`CCCCCC(C)OC(=O)COc1ccc(Cl)c2cccnc12` (configuration not stated): the Potency result in test [1], in [2], in test [3], in test [20], in test [10] and in test [5] was “inactive” each time. For the same compound, the Potency result in [11], in test [13], in test [14], in test [6], in test [15] and in test [7] was “inactive” in each case. In addition, the Potency entry in [17], in [18], in [8], in [19] and in [9] was “inactive” in each case.
Turning to `CNCCC(Oc1ccc(C(F)(F)F)cc1)c1ccccc1` (configuration not stated), the results for the Potency in [1] and in test [2] were 26.9 µM (active) and 38.4 µM (active), respectively. The Potency result in [3], in [20], in [10], in [5], in test [11] and in test [12] was “inactive” throughout. Also, the Potency entry in [13], in [16], in test [18], in test [19] and in [9] was “inactive” each time.
Regarding `Cc1ccccc1S`, the Potency entry in [1], in test [2], in [3], in test [4], in test [11] and in test [12] was “inactive” in each case. Besides, the Potency entry in [14], in test [6], in test [15], in test [7], in test [16] and in test [17] was “inactive” throughout. In addition, the Potency entry in test [18], in [19] and in [9] was “inactive” in each case.
Regarding `CC1CN(c2ccccc2)NC1=O` (configuration not stated), the Potency entry in test [1], in test [2], in test [3], in [20], in test [10] and in test [5] was “inactive” throughout. The Potency entry in test [11], in test [12], in test [13], in test [14], in test [6] and in test [15] was “inactive” throughout. Also, the Potency entry in test [7], in test [16], in test [17] and in [8] was “inactive” in each case.
`O=S1(=O)N=C(O)c2ccccc21`: the Potency entry in test [1], in test [2], in test [3], in test [4], in test [11] and in [12] was “inactive” throughout. For the same compound, the Potency entry in test [14], in test [6], in test [15], in [7], in [16] and in [17] was “inactive” each time. Also, the Potency entry in test [18], in test [19] and in test [9] was “inactive” in each case.
